Reference: PubChem BioAssay (NCATS)
Records with an inconclusive call do not appear. A call without a number means that no potency is given here. Values without a mark were called inactive. Activity calls are given as the source filed them. Calls follow the shape of the dose curve; as a rule, active = well fitted inhibition curve with a large enough effect; inconclusive = small, poorly fitted or top-dose-only effect; inactive = flat fitted curve, though single readings scatter.

Molecular target: Calcium and integrin-binding protein 1 (Homo sapiens) (UniProt Q99828)
Assay: Primary qHTS for Identification of Calcium Integrin Binding Protein 1 (CIB1) Competitor (AID 1508620); also: top concentration of the series differs between compounds
Conditions: CIB1-GST / FITC-alphaIIb peptide fluorescence polarization; series mostly up to 114 µM
Method in brief: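 Fluorescence polarization competition: GST-tagged CIB1 (1 uM final) preincubated with compound 15 min at room temperature, then FITC-labelled alphaIIb peptide (100 nM final) added. After 15 min at room temperature, polarization read at Ex 480/Em 540.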

Calcium and integrin-binding protein 1 (Homo sapiens), sequence (Q99828 whole entry, looked up): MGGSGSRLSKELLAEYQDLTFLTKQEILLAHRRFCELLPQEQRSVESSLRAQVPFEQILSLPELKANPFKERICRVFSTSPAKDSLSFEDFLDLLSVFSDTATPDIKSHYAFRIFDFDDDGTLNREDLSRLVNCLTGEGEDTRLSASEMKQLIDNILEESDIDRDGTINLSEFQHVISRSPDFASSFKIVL

SMILES | Potency | activity change, negative = inhibition
CC1(O)CCCC2(C)C1CCC13CC(CO)C(CCC12)C3 (stereo not drawn) | inactive | 
CC1=C(CCC(C)CC(=O)O)[C@@]2(C)CCCC(C)(C)C2CC1=O (stereo partly drawn) | inactive | 
O=C(OC[C@H]1O[C@H](O[C@]2(CO)O[C@H](CO)[C@@H](O)[C@@H]2O)[C@H](O)[C@@H](O)[C@@H]1O)c1ccccc1 | inactive | 
C=C(C)C1CCC2(C(=O)O)CCC3(C(=O)O)C(CCC4C5(C)CCC(O)C(C)(C(=O)O)C5CCC43C)C12 (stereo not drawn) | inactive | 
CC(C)=CCC/C(C)=C/CO[C@@H]1O[C@H](CO)[C@@H](O)[C@H](O)[C@H]1O | inactive | 
CC1CC(O)/C=C/C(O)C(O)CC(=O)Cc2c(Cl)c(O)cc(O)c2C(=O)O1 (stereo not drawn) | inactive | 
O=C(CO)[C@@H](O)[C@H](O[C@@H]1O[C@H](CO)[C@H](O)[C@H](O)[C@H]1O)[C@H](O)CO | inactive | 
CC(C)C(=O)OC[C@H]1O[C@H](O[C@H]2O[C@H](CO)[C@@H](O)[C@H](O)[C@H]2O)[C@H](O)[C@@H](O)[C@@H]1O | inactive | 
CC1CC(C(O)C(C)(C)O)OC2CC3(C)C4(C)CCC5C(C)(C)C(=O)CCC5(C)C4CCC3(O)C12O (stereo not drawn) | inactive | 
CC(C)C[C@H](CC(=O)NO)C(=O)N[C@H](C(=O)N[C@@H](C)C(=O)NCCN)C(C)(C)C | inactive | 
C[C@@H]1O[C@@H](O[C@H]2[C@H](OC(=O)[C@]34CCC(C)(C)C[C@H]3C3=CCC5[C@@]6(C)C[C@H](O)[C@H](O[C@@H]7O[C@H](CO)[C@@H](O)[C@H](O)[C@H]7O)[C@@](C)(CO)C6[C@H](O)C[C@@]5(C)[C@]3(C)CC4)OC[C@H](O)[C@@H]2O)[C@H](O)[C@H](O)[C@H]1O[C@@H]1OC[C@@H](O)[C@H](O[C@@H]2OC[C@](O)(CO)[C@H]2O)[C@H]1O (stereo partly drawn) |  | 3.34% [at 12.4 µM]
CCNC(=O)C1OC(n2cnc3c(N)nc(NCCc4ccc(CCC(=O)O)cc4)nc32)C(O)C1O (stereo not drawn) | inactive | 
O=C1Nc2ccccc2C(O)(c2ccccc2)C1O (stereo not drawn) | inactive | 
CC1CC(O)C2(OC1=O)OC1C(O)C3C4CCC5CC(OC6OC(CO)C(O)C(O)C6OC6OC(C)C(O)C(O)C6O)CCC5(C)C4CCC3(C)C1C2C (stereo not drawn) | inactive | 
CC1=CC(=O)CC(C)(C)C1/C=C/C(C)O[C@@H]1O[C@H](CO)[C@@H](O)[C@H](O)[C@H]1O[C@@H]1OC[C@](O)(CO)[C@H]1O (stereo partly drawn) | inactive | 
OC[C@H]1O[C@@H](O[C@H]2[C@H](OCc3ccccc3)O[C@H](CO[C@@H]3OC[C@@H](O)[C@H](O)[C@H]3O)[C@@H](O)[C@@H]2O)[C@H](O)[C@@H](O)[C@@H]1O | inactive | 
C[C@@H]1[C@H]2[C@H](O[C@@H]3O[C@H](CO)[C@@H](O)[C@H](O)[C@H]3O)OC=C(C(=O)O)[C@H]2C[C@@H]1O | inactive | 
C[C@H](O)[C@H](O)/C=C/c1cccc(O)c1CO | inactive | 
O=C(O)/C=C/c1ccc(O)c(O[C@@H]2O[C@H](CO)[C@@H](O)[C@H](O)[C@H]2O)c1 | inactive | 
C[C@@H]1O[C@@H](O[C@H]2[C@H](OC(=O)[C@]34CCC(C)(C)C[C@H]3C3=CCC5[C@@]6(C)CC[C@H](O[C@@H]7O[C@H](C(=O)O)[C@@H](O)[C@H](O)[C@H]7O[C@@H]7O[C@H](CO)[C@H](O)[C@H](O)[C@H]7O)[C@@](C)(C=O)C6CC[C@@]5(C)[C@]3(C)C[C@H]4O)O[C@H](C)[C@H](O[C@@H]3O[C@H](C)[C@H](O)[C@H](O)[C@H]3O)[C@@H]2O)[C@H](O)[C@H](O)[C@H]1O[C@@H]1OC[C@@H](O)[C@H](O[C@@H]2O[C@H](CO)[C@@H](O)[C@H](O)[C@H]2O)[C@H]1O (stereo partly drawn) |  | -0.579% [at 12.4 µM]
C[C@@H]1O[C@@H](O[C@@H]2[C@@H](O)[C@@H](O[C@]3(CO)O[C@H](CO)[C@@H](O)[C@@H]3OC(=O)/C=C/c3ccc(O)cc3)O[C@H](CO)[C@H]2OC(=O)/C=C/c2ccc(O)cc2)[C@H](O)[C@H](O)[C@H]1O[C@@H]1O[C@@H](C)[C@H](O[C@@H]2OC[C@](O)(CO)[C@H]2O)[C@@H](O)[C@H]1O | inactive | 
C=C(CO)C12OC1C1(C)C(=CC2=O)C(O)C(O)CC1C (stereo not drawn) | inactive | 
COC(=O)CC(O)CC(O)/C=C/c1c(C)ccc2c1C(O)CC(C)C2 (stereo not drawn) | inactive | 
COc1c2c(c(CO)c3c1C(=O)OC3)OC1(C)CCC3(O)C(C)(C)OC(=O)CCC3(C)C1C2 (stereo not drawn) | inactive | 
CC1CCC2(C=O)C(CO)=CCCC2C1(C)CC(=O)O (stereo not drawn) | inactive | 
CC1CC(=O)C2=C(CCC3(O)C(O)c4c(O)cccc4C(=O)C23O)C1 (stereo not drawn) | inactive | 
CC1(C)CC2=C3C=CC4C5(C)CCC(O)C(C)(C)C5CCC4(C)C3(C)CCC2(C)C(O)C1 (stereo not drawn) | inactive | 
CC(C)=CCC/C(C)=C/CO[C@@H]1O[C@H](CO)[C@@H](OC(=O)/C=C/c2ccc(O)cc2)[C@H](O[C@@H]2O[C@@H](C)[C@H](O)[C@@H](O)[C@H]2O)[C@H]1O | inactive | 
